From publication PMC3315485, “Probing the Informational and Regulatory Plasticity of a Transcription Factor DNA–Binding Domain”
Residue numbers refer to the chain shown, from its start.

Experiments:
Assay in all cases: MITOMI; MITOMI, 295 K (22 C); buffer, salt and pH not stated in the material; high values mean tight binding
Settings in all cases: protein: ivt; label: fluorescent; dsDNA, one strand shown
MarA wild type (WQR) = biological target: T1, MarA wild type (WQR) (Escherichia coli, UniProt P0ACH5 1-127)
T1 sequence: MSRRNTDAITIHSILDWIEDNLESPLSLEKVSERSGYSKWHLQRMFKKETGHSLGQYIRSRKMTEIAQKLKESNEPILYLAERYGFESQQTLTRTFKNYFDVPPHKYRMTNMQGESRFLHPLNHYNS
Method in brief: (§1)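 Association constants were determined by MITOMI and are expressed for each site relative to the site with the highest affinity for the same protein variant. The MarA protein variants were made with the RTS E. coli HY kit by in vitro transcription and translation and labelled through addition of tRNA-lys-bodipy-fl. Testing covered 64 synthesized mar binding site variants, with fluorescence read on Genepix at 295K.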

MarA RQR = biological target: T2, MarA RQR (Escherichia coli, UniProt P0ACH5 1-127, W40R)
T2 sequence: T1 sequence with W40R
Method in brief: as §1

MarA SAR = biological target: T3, MarA SAR (Escherichia coli, UniProt P0ACH5 1-127, W40S;Q43A)
T3 sequence: T1 sequence with W40S, Q43A
Method in brief: as §1

MarA TRR = biological target: T4, MarA TRR (Escherichia coli, UniProt P0ACH5 1-127, W40T;Q43R)
T4 sequence: T1 sequence with W40T, Q43R
Method in brief: as §1

MarA RTR = biological target: T5, MarA RTR (Escherichia coli, UniProt P0ACH5 1-127, W40R;Q43T)
T5 sequence: T1 sequence with W40R, Q43T
Method in brief: as §1

| Sequence | binding signal (MarA wild type (WQR)) | binding signal (MarA RQR) | binding signal (MarA SAR) | binding signal (MarA TRR) | binding signal (MarA RTR) |
| --- | --- | --- | --- | --- | --- |
| ATGCTGCGTTTTGCTAAAT | 0.442 Ka relative to the best site of the variant | 0.169 Ka relative to the best site of the variant | 0.521 Ka relative to the best site of the variant | 0.588 Ka relative to the best site of the variant | – |
| ATGTATCGTTTTGCTAAAT | 0.282 Ka relative to the best site of the variant | 0.121 Ka relative to the best site of the variant | 0.221 Ka relative to the best site of the variant | 0.432 Ka relative to the best site of the variant | 0.902 Ka relative to the best site of the variant |
| ATGGTCCGTTTTGCTAAAT | 0.209 Ka relative to the best site of the variant | 0.18 Ka relative to the best site of the variant | 0.98 Ka relative to the best site of the variant | 0.442 Ka relative to the best site of the variant | 0.146 Ka relative to the best site of the variant |
| ATGGTGCGTTTTGCTAAAT | 0.304 Ka relative to the best site of the variant | 0.115 Ka relative to the best site of the variant | 0.784 Ka relative to the best site of the variant | 0.382 Ka relative to the best site of the variant | 0.183 Ka relative to the best site of the variant |
| ATGCGGCGTTTTGCTAAAT | 0.318 Ka relative to the best site of the variant | 0.0951 Ka relative to the best site of the variant | 0.379 Ka relative to the best site of the variant | 0.501 Ka relative to the best site of the variant | 0.255 Ka relative to the best site of the variant |
| ATGATTCGTTTTGCTAAAT | 0.264 Ka relative to the best site of the variant | 0.122 Ka relative to the best site of the variant | 0.807 Ka relative to the best site of the variant | 0.453 Ka relative to the best site of the variant | 0.208 Ka relative to the best site of the variant |
| ATGGGCCGTTTTGCTAAAT | 0.236 Ka relative to the best site of the variant | 0.147 Ka relative to the best site of the variant | 0.575 Ka relative to the best site of the variant | 0.368 Ka relative to the best site of the variant | 0.196 Ka relative to the best site of the variant |
| ATGAAGCGTTTTGCTAAAT | 0.256 Ka relative to the best site of the variant | 0.0942 Ka relative to the best site of the variant | 0.677 Ka relative to the best site of the variant | 0.338 Ka relative to the best site of the variant | 0.204 Ka relative to the best site of the variant |
| ATGCACCGTTTTGCTAAAT | 0.261 Ka relative to the best site of the variant | 0.132 Ka relative to the best site of the variant | 0.497 Ka relative to the best site of the variant | 0.449 Ka relative to the best site of the variant | 0.202 Ka relative to the best site of the variant |
| ATGCCCCGTTTTGCTAAAT | 0.272 Ka relative to the best site of the variant | 0.294 Ka relative to the best site of the variant | 0.492 Ka relative to the best site of the variant | 0.397 Ka relative to the best site of the variant | 0.243 Ka relative to the best site of the variant |
| ATGTAACGTTTTGCTAAAT | 0.345 Ka relative to the best site of the variant | 0.135 Ka relative to the best site of the variant | 0.232 Ka relative to the best site of the variant | 0.492 Ka relative to the best site of the variant | 0.514 Ka relative to the best site of the variant |
| ATGACCCGTTTTGCTAAAT | 0.32 Ka relative to the best site of the variant | 0.701 Ka relative to the best site of the variant | 0.573 Ka relative to the best site of the variant | 0.379 Ka relative to the best site of the variant | 0.63 Ka relative to the best site of the variant |
| ATGTGCCGTTTTGCTAAAT | 0.245 Ka relative to the best site of the variant | 0.134 Ka relative to the best site of the variant | 0.236 Ka relative to the best site of the variant | 0.407 Ka relative to the best site of the variant | 0.201 Ka relative to the best site of the variant |
| ATGTTTCGTTTTGCTAAAT | 0.217 Ka relative to the best site of the variant | 0.214 Ka relative to the best site of the variant | 0.21 Ka relative to the best site of the variant | 0.539 Ka relative to the best site of the variant | 0.716 Ka relative to the best site of the variant |
| ATGCCACGTTTTGCTAAAT | 0.646 Ka relative to the best site of the variant | 0.243 Ka relative to the best site of the variant | 0.379 Ka relative to the best site of the variant | 0.497 Ka relative to the best site of the variant | 0.223 Ka relative to the best site of the variant |
| ATGTCTCGTTTTGCTAAAT | 0.301 Ka relative to the best site of the variant | 0.956 Ka relative to the best site of the variant | 0.259 Ka relative to the best site of the variant | 0.462 Ka relative to the best site of the variant | 0.642 Ka relative to the best site of the variant |
